ChEMBL document CHEMBL1961873, “Compounds: GSK PKIS; Assays: Nanosyn kinase panel” (2012)

Assays:
[1] = biological target: Protein kinase C gamma type (Homo sapiens) (UniProt P05129); settings: at 1 µM;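 also: each value is an averaged percent inhibition of the enzyme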
[2] = biological target: T1, Protein kinase C iota type (Homo sapiens) (UniProt P41743); settings: at 0.1 µM
T1 sequence (whole entry): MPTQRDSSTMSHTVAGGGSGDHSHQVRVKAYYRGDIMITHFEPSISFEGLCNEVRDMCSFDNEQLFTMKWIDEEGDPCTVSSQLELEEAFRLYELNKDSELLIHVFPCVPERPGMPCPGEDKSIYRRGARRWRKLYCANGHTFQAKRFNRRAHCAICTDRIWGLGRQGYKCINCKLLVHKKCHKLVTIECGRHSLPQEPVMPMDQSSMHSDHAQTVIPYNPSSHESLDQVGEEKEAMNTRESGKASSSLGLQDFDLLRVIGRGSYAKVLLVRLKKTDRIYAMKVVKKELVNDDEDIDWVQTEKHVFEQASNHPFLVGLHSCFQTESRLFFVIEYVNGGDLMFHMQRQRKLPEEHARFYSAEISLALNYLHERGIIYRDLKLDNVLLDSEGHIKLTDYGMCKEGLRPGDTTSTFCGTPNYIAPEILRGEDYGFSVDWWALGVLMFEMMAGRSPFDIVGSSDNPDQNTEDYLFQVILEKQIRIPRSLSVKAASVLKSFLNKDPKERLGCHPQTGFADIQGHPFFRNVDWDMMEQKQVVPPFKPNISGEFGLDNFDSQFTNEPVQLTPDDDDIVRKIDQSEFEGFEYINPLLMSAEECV

[3] = biological target: T1, Protein kinase C iota type (Homo sapiens); settings: at 1 µM
[4] = biological target: Protein kinase C theta type (Homo sapiens) (UniProt Q04759); settings: at 0.1 µM
Sequence of Protein kinase C theta type (Homo sapiens) (Q04759 whole entry, looked up): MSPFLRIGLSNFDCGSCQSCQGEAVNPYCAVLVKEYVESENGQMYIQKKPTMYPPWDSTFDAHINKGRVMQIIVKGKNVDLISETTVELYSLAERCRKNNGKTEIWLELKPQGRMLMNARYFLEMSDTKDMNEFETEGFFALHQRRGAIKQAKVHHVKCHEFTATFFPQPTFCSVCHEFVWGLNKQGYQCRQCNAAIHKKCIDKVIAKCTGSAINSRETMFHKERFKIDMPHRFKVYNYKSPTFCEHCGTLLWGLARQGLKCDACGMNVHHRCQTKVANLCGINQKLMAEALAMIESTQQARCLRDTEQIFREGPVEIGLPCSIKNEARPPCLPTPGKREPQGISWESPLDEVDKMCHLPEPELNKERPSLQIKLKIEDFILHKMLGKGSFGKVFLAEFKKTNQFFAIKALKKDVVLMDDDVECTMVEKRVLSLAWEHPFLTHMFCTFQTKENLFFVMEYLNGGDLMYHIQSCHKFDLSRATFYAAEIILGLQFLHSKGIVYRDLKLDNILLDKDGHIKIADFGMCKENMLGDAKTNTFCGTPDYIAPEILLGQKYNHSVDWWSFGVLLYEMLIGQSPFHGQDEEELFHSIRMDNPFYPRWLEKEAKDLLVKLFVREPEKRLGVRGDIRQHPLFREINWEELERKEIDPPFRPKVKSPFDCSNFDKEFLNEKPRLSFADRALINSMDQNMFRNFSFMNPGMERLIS

[5] = biological target: Protein kinase C theta type (Homo sapiens) (UniProt Q04759); settings: at 1 µM
[6] = biological target: Protein kinase C beta type (Homo sapiens) (UniProt P05771); settings: at 0.1 µM
Sequence of Protein kinase C beta type (Homo sapiens) (P05771 2-671 limits assumed): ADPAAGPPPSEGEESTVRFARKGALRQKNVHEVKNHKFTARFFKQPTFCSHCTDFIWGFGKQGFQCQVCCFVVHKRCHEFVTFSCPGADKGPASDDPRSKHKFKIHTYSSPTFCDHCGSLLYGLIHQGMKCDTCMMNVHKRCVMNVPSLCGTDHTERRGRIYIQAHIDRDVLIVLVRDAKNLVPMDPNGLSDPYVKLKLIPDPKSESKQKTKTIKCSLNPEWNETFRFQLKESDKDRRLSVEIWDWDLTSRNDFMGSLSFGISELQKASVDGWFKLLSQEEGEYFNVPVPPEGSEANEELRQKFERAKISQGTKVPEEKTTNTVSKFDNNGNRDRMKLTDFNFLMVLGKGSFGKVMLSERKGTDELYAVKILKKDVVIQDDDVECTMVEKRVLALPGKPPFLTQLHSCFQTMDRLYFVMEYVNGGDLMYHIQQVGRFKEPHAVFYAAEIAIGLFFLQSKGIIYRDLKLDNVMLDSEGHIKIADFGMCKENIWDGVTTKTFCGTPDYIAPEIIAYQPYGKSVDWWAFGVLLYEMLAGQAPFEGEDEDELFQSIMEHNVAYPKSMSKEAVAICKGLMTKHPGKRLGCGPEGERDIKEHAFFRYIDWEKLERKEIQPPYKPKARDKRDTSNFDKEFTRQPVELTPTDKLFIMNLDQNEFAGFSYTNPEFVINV

[7] = biological target: Protein kinase C beta type (Homo sapiens) (UniProt P05771); settings: at 1 µM
[8] = biological target: T2, Serine/threonine-protein kinase D1 (Homo sapiens) (UniProt Q15139); settings: at 0.1 µM
T2 sequence (whole entry): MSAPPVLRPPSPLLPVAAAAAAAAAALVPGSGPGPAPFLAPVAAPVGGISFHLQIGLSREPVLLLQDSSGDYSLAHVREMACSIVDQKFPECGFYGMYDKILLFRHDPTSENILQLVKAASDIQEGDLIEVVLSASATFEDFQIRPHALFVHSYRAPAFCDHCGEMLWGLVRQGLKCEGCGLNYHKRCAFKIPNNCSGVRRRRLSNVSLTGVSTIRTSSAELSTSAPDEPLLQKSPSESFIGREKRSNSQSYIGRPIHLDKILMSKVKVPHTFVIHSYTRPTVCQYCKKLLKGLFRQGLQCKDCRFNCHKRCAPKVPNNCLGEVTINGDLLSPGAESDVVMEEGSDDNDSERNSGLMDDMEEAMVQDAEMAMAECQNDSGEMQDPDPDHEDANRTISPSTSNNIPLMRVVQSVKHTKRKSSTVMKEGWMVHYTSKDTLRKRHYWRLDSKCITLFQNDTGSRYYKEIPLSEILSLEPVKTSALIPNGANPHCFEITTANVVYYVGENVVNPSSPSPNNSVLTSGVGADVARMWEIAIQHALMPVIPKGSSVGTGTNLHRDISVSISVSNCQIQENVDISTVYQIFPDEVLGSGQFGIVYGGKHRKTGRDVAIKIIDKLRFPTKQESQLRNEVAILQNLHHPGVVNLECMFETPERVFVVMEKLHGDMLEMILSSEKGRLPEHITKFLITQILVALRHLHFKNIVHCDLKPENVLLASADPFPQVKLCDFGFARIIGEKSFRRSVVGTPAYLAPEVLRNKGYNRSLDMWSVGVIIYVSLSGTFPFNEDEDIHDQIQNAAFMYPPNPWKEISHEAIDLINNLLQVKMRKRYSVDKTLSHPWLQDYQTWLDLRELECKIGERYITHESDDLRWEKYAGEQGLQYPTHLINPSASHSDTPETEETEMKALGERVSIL

[9] = biological target: T2, Serine/threonine-protein kinase D1 (Homo sapiens); settings: at 1 µM
[10] = biological target: T3, Serine/threonine-protein kinase D2 (Homo sapiens) (UniProt Q9BZL6); settings: at 0.1 µM
T3 sequence (whole entry): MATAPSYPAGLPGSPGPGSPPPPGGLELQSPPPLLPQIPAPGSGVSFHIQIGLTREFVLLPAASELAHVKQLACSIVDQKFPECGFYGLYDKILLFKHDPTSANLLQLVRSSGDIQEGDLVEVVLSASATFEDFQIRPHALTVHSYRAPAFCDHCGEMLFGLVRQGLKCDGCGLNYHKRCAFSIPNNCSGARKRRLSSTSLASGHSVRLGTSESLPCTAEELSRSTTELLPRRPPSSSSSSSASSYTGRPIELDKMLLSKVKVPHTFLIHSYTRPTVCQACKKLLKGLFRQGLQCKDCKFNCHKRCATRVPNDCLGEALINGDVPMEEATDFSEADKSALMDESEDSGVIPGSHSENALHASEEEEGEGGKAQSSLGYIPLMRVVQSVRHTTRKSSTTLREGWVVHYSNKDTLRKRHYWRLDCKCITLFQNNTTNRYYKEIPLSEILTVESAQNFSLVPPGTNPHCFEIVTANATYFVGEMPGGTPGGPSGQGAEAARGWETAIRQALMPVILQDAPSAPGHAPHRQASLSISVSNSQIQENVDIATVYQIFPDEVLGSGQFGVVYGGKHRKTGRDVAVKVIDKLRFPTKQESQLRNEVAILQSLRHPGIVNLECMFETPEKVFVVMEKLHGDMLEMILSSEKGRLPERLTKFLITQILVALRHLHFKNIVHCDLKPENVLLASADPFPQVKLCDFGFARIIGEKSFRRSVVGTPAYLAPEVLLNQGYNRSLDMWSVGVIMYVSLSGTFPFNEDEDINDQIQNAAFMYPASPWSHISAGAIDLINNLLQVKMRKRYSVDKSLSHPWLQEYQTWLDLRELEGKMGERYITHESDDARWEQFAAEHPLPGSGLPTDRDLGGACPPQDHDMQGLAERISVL

[11] = biological target: T3, Serine/threonine-protein kinase D2 (Homo sapiens); settings: at 1 µM
[12] = biological target: T4, Serine/threonine-protein kinase D3 (Homo sapiens) (UniProt O94806); settings: at 0.1 µM
T4 sequence (whole entry): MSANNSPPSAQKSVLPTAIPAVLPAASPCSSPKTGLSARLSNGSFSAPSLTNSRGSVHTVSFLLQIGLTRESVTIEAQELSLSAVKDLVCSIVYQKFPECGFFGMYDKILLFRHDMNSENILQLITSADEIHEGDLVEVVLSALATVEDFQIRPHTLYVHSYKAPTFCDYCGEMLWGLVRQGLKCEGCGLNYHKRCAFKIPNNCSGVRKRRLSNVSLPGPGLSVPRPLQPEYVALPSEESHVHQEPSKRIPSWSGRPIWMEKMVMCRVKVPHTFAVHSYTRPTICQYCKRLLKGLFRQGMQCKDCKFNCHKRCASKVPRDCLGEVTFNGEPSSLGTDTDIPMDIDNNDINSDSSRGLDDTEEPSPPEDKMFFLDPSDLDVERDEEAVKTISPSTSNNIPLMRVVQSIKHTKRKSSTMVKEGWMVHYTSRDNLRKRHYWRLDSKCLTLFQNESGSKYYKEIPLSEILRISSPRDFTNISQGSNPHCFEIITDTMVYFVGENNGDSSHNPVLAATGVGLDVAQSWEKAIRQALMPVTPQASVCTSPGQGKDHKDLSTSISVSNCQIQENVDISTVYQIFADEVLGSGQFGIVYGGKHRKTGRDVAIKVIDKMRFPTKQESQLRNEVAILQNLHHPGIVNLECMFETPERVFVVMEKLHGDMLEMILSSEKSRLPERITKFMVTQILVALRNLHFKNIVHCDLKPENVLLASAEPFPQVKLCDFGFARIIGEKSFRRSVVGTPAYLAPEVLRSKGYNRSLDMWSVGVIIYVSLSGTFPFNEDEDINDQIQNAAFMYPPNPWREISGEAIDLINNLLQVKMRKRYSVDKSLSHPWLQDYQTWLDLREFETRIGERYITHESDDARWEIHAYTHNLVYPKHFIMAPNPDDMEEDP

[13] = biological target: T4, Serine/threonine-protein kinase D3 (Homo sapiens); settings: at 1 µM
[14] = biological target: T5, cGMP-dependent protein kinase 1 (Homo sapiens) (UniProt Q13976); settings: at 0.1 µM
T5 sequence (whole entry): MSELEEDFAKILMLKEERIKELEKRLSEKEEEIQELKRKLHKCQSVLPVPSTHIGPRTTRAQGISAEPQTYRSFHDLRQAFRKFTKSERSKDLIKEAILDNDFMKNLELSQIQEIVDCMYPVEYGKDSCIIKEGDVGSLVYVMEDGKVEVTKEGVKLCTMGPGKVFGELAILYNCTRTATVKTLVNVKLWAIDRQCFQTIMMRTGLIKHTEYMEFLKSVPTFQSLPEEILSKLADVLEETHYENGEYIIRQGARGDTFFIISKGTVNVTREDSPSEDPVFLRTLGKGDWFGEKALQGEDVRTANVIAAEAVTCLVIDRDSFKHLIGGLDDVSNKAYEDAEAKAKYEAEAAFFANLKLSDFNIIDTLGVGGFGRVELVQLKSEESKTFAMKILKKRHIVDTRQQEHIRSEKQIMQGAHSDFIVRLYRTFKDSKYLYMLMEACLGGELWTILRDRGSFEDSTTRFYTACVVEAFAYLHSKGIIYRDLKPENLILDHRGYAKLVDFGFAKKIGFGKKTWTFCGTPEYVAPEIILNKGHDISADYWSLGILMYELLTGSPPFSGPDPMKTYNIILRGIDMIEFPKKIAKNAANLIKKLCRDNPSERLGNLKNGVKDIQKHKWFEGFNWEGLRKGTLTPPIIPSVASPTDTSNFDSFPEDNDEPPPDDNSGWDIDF

[15] = biological target: T5, cGMP-dependent protein kinase 1 (Homo sapiens); settings: at 1 µM
[16] = biological target: T6, cGMP-dependent protein kinase 2 (Homo sapiens) (UniProt Q13237); settings: at 0.1 µM
T6 sequence (whole entry): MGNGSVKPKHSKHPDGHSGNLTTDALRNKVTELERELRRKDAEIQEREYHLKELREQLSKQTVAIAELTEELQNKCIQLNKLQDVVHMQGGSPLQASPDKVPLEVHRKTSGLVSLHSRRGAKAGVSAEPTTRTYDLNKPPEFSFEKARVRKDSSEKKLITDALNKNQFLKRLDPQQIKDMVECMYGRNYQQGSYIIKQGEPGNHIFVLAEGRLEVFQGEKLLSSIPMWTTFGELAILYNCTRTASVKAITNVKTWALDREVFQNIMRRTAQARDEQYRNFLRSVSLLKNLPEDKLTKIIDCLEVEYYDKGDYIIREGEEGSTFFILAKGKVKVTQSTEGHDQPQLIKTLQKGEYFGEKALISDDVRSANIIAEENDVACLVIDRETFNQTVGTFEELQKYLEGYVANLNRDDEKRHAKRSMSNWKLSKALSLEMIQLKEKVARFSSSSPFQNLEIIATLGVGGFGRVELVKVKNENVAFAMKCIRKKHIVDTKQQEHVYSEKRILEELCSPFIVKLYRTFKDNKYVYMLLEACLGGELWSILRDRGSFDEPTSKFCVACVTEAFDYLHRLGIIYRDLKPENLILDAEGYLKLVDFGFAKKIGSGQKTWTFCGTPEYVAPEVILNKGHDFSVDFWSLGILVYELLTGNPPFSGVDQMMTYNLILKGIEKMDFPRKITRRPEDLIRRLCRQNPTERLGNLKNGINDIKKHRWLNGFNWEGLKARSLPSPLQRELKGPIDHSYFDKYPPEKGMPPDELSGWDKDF

[17] = biological target: T6, cGMP-dependent protein kinase 2 (Homo sapiens); settings: at 1 µM
[18] = biological target: T7, cAMP-dependent protein kinase catalytic subunit PRKX (Homo sapiens) (UniProt P51817); settings: at 0.1 µM
T7 sequence (whole entry): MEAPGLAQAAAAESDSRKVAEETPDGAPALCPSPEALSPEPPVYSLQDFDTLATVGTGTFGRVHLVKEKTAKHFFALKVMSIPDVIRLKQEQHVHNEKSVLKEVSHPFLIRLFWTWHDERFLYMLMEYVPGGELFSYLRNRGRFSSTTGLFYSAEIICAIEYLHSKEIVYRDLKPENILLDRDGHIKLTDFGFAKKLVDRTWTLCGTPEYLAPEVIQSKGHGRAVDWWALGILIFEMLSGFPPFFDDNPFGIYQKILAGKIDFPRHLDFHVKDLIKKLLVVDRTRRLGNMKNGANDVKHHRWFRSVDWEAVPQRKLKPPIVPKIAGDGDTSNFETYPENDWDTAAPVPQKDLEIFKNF

[19] = biological target: T7, cAMP-dependent protein kinase catalytic subunit PRKX (Homo sapiens); settings: at 1 µM
[20] = biological target: Rho-associated protein kinase 1 (Homo sapiens) (UniProt Q13464); settings: at 0.1 µM;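 also: values are mean percent inhibition of ROCK1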
Sequence of Rho-associated protein kinase 1 (Homo sapiens) (Q13464 2-1354 limits assumed): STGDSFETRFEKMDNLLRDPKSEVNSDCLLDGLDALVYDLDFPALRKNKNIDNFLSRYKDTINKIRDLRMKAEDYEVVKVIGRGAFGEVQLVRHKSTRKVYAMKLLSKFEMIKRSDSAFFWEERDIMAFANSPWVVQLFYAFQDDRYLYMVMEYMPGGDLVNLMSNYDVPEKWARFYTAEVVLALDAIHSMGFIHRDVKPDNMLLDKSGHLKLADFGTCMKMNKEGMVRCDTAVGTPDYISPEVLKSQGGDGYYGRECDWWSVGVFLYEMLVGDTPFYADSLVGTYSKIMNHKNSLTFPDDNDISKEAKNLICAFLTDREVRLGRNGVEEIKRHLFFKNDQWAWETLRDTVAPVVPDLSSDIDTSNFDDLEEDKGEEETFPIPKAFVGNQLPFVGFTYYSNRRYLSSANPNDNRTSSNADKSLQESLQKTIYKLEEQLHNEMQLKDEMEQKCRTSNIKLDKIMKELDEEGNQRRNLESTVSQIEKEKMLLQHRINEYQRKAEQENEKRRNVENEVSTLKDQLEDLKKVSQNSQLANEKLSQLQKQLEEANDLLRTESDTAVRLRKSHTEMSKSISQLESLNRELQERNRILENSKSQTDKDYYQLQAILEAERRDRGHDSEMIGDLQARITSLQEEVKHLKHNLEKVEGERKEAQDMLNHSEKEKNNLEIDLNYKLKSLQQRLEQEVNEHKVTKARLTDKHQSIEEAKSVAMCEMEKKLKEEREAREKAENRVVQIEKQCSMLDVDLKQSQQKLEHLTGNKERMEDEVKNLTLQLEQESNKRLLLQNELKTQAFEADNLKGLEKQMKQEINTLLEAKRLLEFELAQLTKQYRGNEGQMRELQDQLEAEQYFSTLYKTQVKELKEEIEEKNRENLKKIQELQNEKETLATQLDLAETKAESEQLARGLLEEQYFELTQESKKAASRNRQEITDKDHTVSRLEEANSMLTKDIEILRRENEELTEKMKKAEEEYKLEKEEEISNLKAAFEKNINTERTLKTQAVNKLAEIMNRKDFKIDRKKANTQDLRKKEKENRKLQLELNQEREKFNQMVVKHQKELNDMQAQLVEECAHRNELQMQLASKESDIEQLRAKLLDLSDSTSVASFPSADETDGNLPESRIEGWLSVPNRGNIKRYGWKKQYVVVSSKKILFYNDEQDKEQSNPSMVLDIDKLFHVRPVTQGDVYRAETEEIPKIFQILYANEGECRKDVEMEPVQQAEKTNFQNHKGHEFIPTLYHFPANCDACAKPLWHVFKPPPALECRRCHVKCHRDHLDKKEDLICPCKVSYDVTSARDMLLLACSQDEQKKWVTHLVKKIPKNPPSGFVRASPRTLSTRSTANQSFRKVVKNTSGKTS

SMILES	inhibition [1] [%]	inhibition [2] [%]	inhibition [3] [%]	inhibition [4] [%]	inhibition [5] [%]	inhibition [6] [%]	inhibition [7] [%]	inhibition [8] [%]	inhibition [9] [%]	inhibition [10] [%]	inhibition [11] [%]	inhibition [12] [%]	inhibition [13] [%]	inhibition [14] [%]	inhibition [15] [%]	inhibition [16] [%]	inhibition [17] [%]	inhibition [18] [%]	inhibition [19] [%]	inhibition [20] [%]
CCS(=O)(=O)c1ccc(OC)c(Nc2ncc(-c3cccc(OC)c3)o2)c1	3.87	1.8	3.38	1.22	0.3	0.6	2.93	2.32	4.41	2.35	3.71	3.28	3.64	1.45	2.34	0.25	2.95	0.28	-2.35	0.26
Nc1nccc(-c2c(-c3ccc(F)cc3)nn3cc(C(F)(F)F)ccc23)n1	-0.26	-0.75	-1.18	-0.19	-0.16	-0.91	2.07	0.77	3.05	1.62	3.04	0.99	3.75	-0.61	-0.49	-0.17	-0.08	0.72	-0.61	-0.4
NS(=O)(=O)c1ccc(NC=C2C(=O)Nc3ccc4ncsc4c32)cc1	9.7	2.56	5.28	3.44	11.8	2.28	6.13	28.5	78.4	21.3	79	19.4	76.3	6.31	28.6	18.4	61.7	2.2	12.2	15.5
